{
  "source": "paper PMC7826789",
  "about": "(International Journal of Molecular Sciences, 2021)",
  "data": [
    {"compound": "CCOc1ccc2c(-c3ccnc(Nc4cccc(C(F)(F)F)c4)n3)cnn2n1", "note": "[GW811761X]", "values": [
      {"measurement": "Kinases covered", "setting": "CLK1", "value": "CLK1"},
      {"measurement": "Kinases covered", "setting": "CLK2", "value": "CLK2"}
    ]},
    {"compound": "CNC(=O)c1c(F)cccc1Nc1nc(Nc2cc3c(cc2OC)CCN3C(=O)CN(C)C)nc2[nH]ccc12", "note": "[GSK1838705]", "values": [
      {"measurement": "Kinases covered", "setting": "CLK1", "value": "CLK1"},
      {"measurement": "Kinases covered", "setting": "CLK2", "value": "CLK2"}
    ]},
    {"compound": "COc1ccc2c(-c3ccnc(Nc4cccc(OC(F)(F)F)c4)n3)cnn2n1", "note": "[GW810372X]", "values": [
      {"measurement": "Kinases covered", "setting": "CLK2", "value": "CLK2"}
    ]},
    {"compound": "COc1cc(Nc2cnc(C#N)c(O[C@H](C)CN(C)C)n2)ncc1-c1cnn(C)c1", "note": "[CCT244747]", "values": [
      {"measurement": "Kinases covered", "setting": "CHEK1", "value": "CHEK1"}
    ]},
    {"compound": "O=C(Nc1n[nH]c2cc(-c3ccsc3)ccc12)C1CC1", "note": "[SB-732932]", "values": [
      {"measurement": "Kinases covered", "setting": "CDKL2", "value": "CDKL2"}
    ]},
    {"compound": "NS(=O)(=O)c1ccc(N/N=C2\\C(=O)Nc3ccc(C(=O)NCCc4c[nH]cn4)cc32)cc1", "note": "[GW300660X]", "values": [
      {"measurement": "Kinases covered", "setting": "CLK2", "value": "CLK2"}
    ]},
    {"compound": "CCCNC(=O)c1ccc(Nc2ncc(C(F)(F)F)c(Nc3ccccc3C(C)=O)n2)c(Br)c1", "note": "[BI00801818]", "values": [
      {"measurement": "Kinases covered", "setting": "CLK1", "value": "CLK1"},
      {"measurement": "Kinases covered", "setting": "CLK4", "value": "CLK4"}
    ]},
    {"compound": "FC1=CC(C3=NC2=CC(OC)=C(OC)C=C2C(N[C@H]4[C@H]([C@](C)(O)C)CNC4)=N3)=C(O)C=C1.Cl.Cl", "note": "[CCT241533]", "values": [
      {"measurement": "Kinases covered", "setting": "CHEK2", "value": "CHEK2"}
    ]},
    {"compound": "Cc1cc(NC(=O)c2cccc(NC(=O)/C=C/CN(C)C)c2)ccc1Nc1nccc(-c2cccnc2)n1", "note": "[JNK-IN-7]", "values": [
      {"measurement": "Kinases covered", "setting": "CDKL5", "value": "CDKL5"}
    ]},
    {"compound": "CCOc1ccc2c(-c3ccnc(Nc4cc(OC)cc(C(F)(F)F)c4)n3)cnn2n1", "note": "[GW807982X]", "values": [
      {"measurement": "Kinases covered", "setting": "CLK1", "value": "CLK1"},
      {"measurement": "Kinases covered", "setting": "CLK2", "value": "CLK2"}
    ]},
    {"compound": "CNc1nc(Nc2ccc(C(=O)N3CCOCC3)cc2OC)nc2[nH]cc(Cl)c12", "note": "[JH-II-127]", "values": [
      {"measurement": "Kinases covered", "setting": "CHK2", "value": "CHK2"}
    ]},
    {"compound": "O=C(Nc1ccccc1)Nc1cccc(Oc2ccc3nccn3n2)c1", "note": "[TPKI-39]", "values": [
      {"measurement": "Kinases covered", "setting": "CIT", "value": "CIT"}
    ]},
    {"compound": "CCC(NN(C)C)=C1C(=O)Nc2ccc(C(C)=O)cc21", "note": "[BI00036838]", "values": [
      {"measurement": "Kinases covered", "setting": "CDKL5", "value": "CDKL5"}
    ]},
    {"compound": "CC(C)C(=O)N[C@@H]1CCN(C(=O)Nc2nc3c(s2)-c2nc(-c4ccccc4Cl)ncc2CC3)C1", "note": "[BI00047804]", "values": [
      {"measurement": "Kinases covered", "setting": "CLK1", "value": "CLK1"},
      {"measurement": "Kinases covered", "setting": "CLK3", "value": "CLK3"},
      {"measurement": "Kinases covered", "setting": "CLK4", "value": "CLK4"}
    ]}
  ]
}
